HCMV inh: blocks human cytomegalovirus replication | activity change, negative = inhibition, % at 57.5 µM | AID 1259415 | actives 4.5% (n = 410,000) | HFF cells, HCMV-luciferase reporter, 72 h; active compounds read low; in the data active means activity change below about -60%; inconclusive means no clear call, values can overlap the other calls; inactive means above about -39%
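HFF cells seeded 16 h at 37C, treated with compounds, infected with luciferase-reporter HCMV at MOI 1 PFU/cell; luciferase read at 72 h post infection, normalized to buffer-only and Salinomycin controls.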
Marburg entry inh: inhibitors of Marburg virus binding or cell entry. Marburg virus pseudotyped entry inhibition, cell reporter. Potency, µM (highest dose often 37.8 µM), without a hit: top-dose activity change, negative = inhibition, hits mostly inhibitors. actives 1.8% (n = 300,000). AID 540276; calls by dose curve; tested in HEK293 cells; further: potency means the concentration at half of the fitted maximal effect
LASV entry inh: inhibitors of Lassa virus binding or cell entry; Potency, µM (highest dose often 37.9 µM), for inactives: at the top dose activity change, negative = inhibition, usual class: inhibitors; actives 1.2% (n = 300,000); Lassa virus pseudotype entry inhibition, cell reporter; AID 540256; calls by dose curve; tested in HEK293 cells; further: potency means the concentration at half of the fitted maximal effect; nearly all actives have a fitted effect of over 50% in size
FMDV antiviral: foot and mouth disease virus antiviral activity. FMDV antiviral cell-based qHTS. Potency, µM (series often up to 57.9 µM), for inactives: at the highest dose activity change, negative = inhibition, usual class: inhibitors. AID 1159524. actives 1.2% (n = 410,000); calls by dose curve; tested in HEK293T cells; further: read-out not given here; potency means the concentration at half of the fitted maximal effect; nearly all actives have a fitted effect of over 45% in size
Starred values were filed as active, the others as inactive; ? = inconclusive; nt = no result given; ! = not confirmed by another sample; [ ] = dose if it differs, or a comment. Hits are enriched below; roughly 6.2% of the tested compounds scored in any of these assays. On the % scale 0 is the no-effect control and ±100 the full control effect.

SMILES | HCMV inh | Marburg entry inh | LASV entry inh | FMDV antiviral
CCCc1cc(=O)[nH]c(SCC(=O)Nc2sc(C(N)=O)c(C)c2C(=O)OCCOC)n1 | -62.5* | nt | nt | 0.0%
CC(=O)Oc1ccc2c(=O)oc(-c3ccccc3)nc2c1 | 26.5 | 23.1%[46.1 µM] | -0.3%[46.1 µM] | 24.1%
COc1ccc(O)c(/C=N/NC(=S)Nc2cccc(S(=O)(=O)N(C)C)c2)c1 | 26.7 | 3.66µM* | 4.61µM* | 0.0%
COc1ccc(/C=C2\CCc3ccccc3C2=O)cc1O | 20.2 | 11.2µM* | ? | ?
CC1Cc2ccccc2N1c1ncnc2nc[nH]c12 (centres undefined) | nt | -3.5% | ? | 36.1%
Cc1ccc(OCC(=O)NNC(=O)CSC(=S)N2CCCC2)cc1 | -32.6 | -9.0% | -6.4% | 0.0%
CC1Cc2ccccc2N1S(=O)(=O)c1cccc(C(=O)NCCCO)c1 (centres undefined) | 20.4 | -6.2% | -17.9% | -15.3%
Cc1ccc(C(=O)Nc2ccc(Br)cc2)cc1S(=O)(=O)NCc1ccccc1 | -69.1* | nt | ? | -24.4%
Cc1ccc(Cl)cc1NC(=O)CN1CCOCC1 | 4.5 | 9.6% | 12.2% | 3.4%
CC1=C(C(=O)N(C(C)C)C(C)C)CC(CC(=O)NCCCCc2ccccc2)C(=O)N1Cc1ccccc1 (centres undefined) | -2.9 | nt | nt | 0.0%
CC(C)(C)OC(=O)N1CCC[C@H]1c1nnc(SCc2c(Cl)cccc2Cl)o1 | 37.6 | -29.4% | -14.3% | 22.3%
CCOC(=O)NC(=O)CSc1nc(C)cc(C)c1C#N | 87.3 | 0.1% | -19.5% | 18.2%
CC(C)N(Cc1ccccc1)C(=S)Nc1ccccc1F | -9.7 | ? | ? | 25.8%
Cc1cccc2sc(NNC(=O)c3ccc(S(=O)(=O)N4CCCC(C)C4)cc3)nc12 (centres undefined) | -71.7* | ? | ? | 10µM*
CCOCCCN(Cc1ccco1)C(=O)c1cc2c(=O)[nH]c3ccc(C)cc3c2s1 | -63.1*! | ? | nt | -15.4%
Cc1ccc(S(=O)(=O)c2nc(S(=O)(=O)c3ccccc3)sc2N2CCN(CCO)CC2)cc1 | -97.9* | nt | nt | 20.1%
CCOC(=O)CSC1=C(C#N)C(c2ccc3c(c2)OCO3)CC(=O)N1 (centres undefined) | -12.6 | 15.8µM* | -29.5% | -27.7%
CCCC(=O)NC(=S)Nc1cccc(Cl)c1N1CCCC1 | 65.0 | ? | ? | -25.0%
C=CCn1c(O)c(C(C)=Nc2ccc3c(c2)CCC3)c(=O)[nH]c1=O | 68.2 | 14.1%[14.2 µM] | -27.7% | -28.3%
CN(C)CCNC(=O)C(=O)NCC1OCCN1S(=O)(=O)c1cc(F)ccc1F (centres undefined) | -61.0* | 11.8% | -0.5% | -13.5%
CCOc1ccc(Br)cc1CNCCN1CCOCC1 | 8.1 | ? | 1.4% | -20.2%
COc1ccccc1-c1cn[nH]c1-c1ccc(OCc2ccccc2)cc1O | -25.1 | ? | 1.3%[46.1 µM] | ?
O=C(/C=C/c1cccs1)Nc1ccc(N2CCOCC2)c(S(=O)(=O)Nc2cc(Cl)ccc2Cl)c1 | -11.3 | -28.6% | -4.0% | 36.9%
O=C(CSc1nnc2c(n1)[nH]c1ccc(F)cc12)Nc1ccccc1F | -27.2 | 21.6%[46.1 µM] | ? | -17.8%
COc1ccc(-c2cc(CNC(C)=O)on2)cc1 | 32.1 | -21.8%[46.1 µM] | ? | 25.6%
SMILES | HCMV inh | Marburg entry inh | LASV entry inh | FMDV antiviral
COc1ccc(-c2cc(-c3ccccc3)n3ncnc3n2)cc1 | 11.1 | ? | -22.6% | ?
COC(=O)C1=C(c2ccc(-c3ccccc3)c(F)c2)C[C@@H]2CC[C@H]1N2C(=O)NC1CC1 | 6.0 | nt | nt | -13.1%
O=c1c2ccccc2sc2ccc(C#CC3(O)CCCCC3)cc12 | -100.1* | nt | nt | 44.7µM*
O=C1/C(=C/c2ccccc2[N+](=O)[O-])COc2ccccc21 | -100.4* | nt | nt | ?
CCOC(=O)[C@]12Cc3cc(Cl)ccc3[C@H]1N(C(C)C)C(=O)c1ccccc12 | -98.5* | nt | nt | 10µM*
CCC1CN(S(=O)(=O)c2cc(-c3onc(C)c3C)ccc2C)c2cc(Cl)ccc2O1 (centres undefined) | -66.9* | nt | -25.2%[46.1 µM] | -16.1%
CCOC(=O)c1ccc(-c2c(-c3ccccc3OC)oc3ccccc23)cc1F | -1.3 | nt | nt | 3.5%
COc1ccc(C(=O)NCCNc2nc3ccc(C)cc3cc2C#N)cc1 | -10.8 | nt | nt | -11.5%
CC(=O)Nc1ccc(C2=NNC(=Nc3ccc(S(=O)(=O)N4CCOCC4)cc3)SC2)cc1 | -35.9 | 11.2µM* | ? | -8.5%
CCOc1cc(-c2nccc3cc(OC)c(OC)cc23)cc(OCC)c1OCC | -27.0 | 12.6µM* | ? | ?
O=C(O)CCn1c(-c2ccccc2)cc2c1CCCC2=O | -6.2 | nt | nt | -22.7%
CCCc1nc(C)c2c(=O)[nH]c(-c3cc(S(=O)(=O)N4CCN(CC)CC4)ccc3OCC)nn12 | 5.9 | nt | nt | -16.2%
COC(=O)c1ccc(CSc2nnc(Nc3ccc(OC)cc3)s2)o1 | 16.2 | -13.7% | -20.5% | 9.7%
CCOC(=O)CC1(O)CSc2nc(N)cc(=O)n21 (centres undefined) | -76.5* | nt | nt | nt
CN1CCCC(CC2c3ccccc3Sc3ccccc32)C1 (centres undefined) | -27.1 | nt | nt | 39.8µM*
CCn1c(NCc2c[nH]c3ccccc23)nc2ccccc21 | 44.3 | 11.2µM* | -9.0% | 25.5%
CCOc1ccc(C(=O)/C=C/c2ccc(SC)cc2)cc1 | 5.4 | -11.3% | -3.1% | -10.9%
CC1CCCCC1NC(=O)CSc1nncn1N (centres undefined) | -6.2 | 24.7%[46.1 µM] | 17.1% | -10.7%
O=C(CCS(=O)(=O)c1ccc(Cl)cc1)N1CCN(c2ccc(F)cc2)CC1 | -4.2 | nt | nt | -25.5%
Cc1c(Cl)cccc1NC(=O)CN1C(=O)CSc2ccc(S(=O)(=O)N3CCCC3)cc21 | 51.2 | nt | -0.2%[46.1 µM] | 9.2%
C=C(C)c1sc(-c2ccccc2)nc1C | 1.7 | nt | nt | -3.4%
O=C1NC(=Nc2cccc([N+](=O)[O-])c2)SC1(CO)CO | -64.5* | 3.2%[46.1 µM] | 7.0%[46.1 µM] | -20.6%
CCn1c(SCC(=O)Nc2sc3c(c2C#N)CCCC3)nnc1-c1ccncc1 | 58.3 | 12.0%[46.1 µM] | -16.2% | -8.0%
COc1cc(CSc2nnnn2-c2ccc(C)cc2)cc(OC)c1OC | -88.8* | ? | 3.66µM* | nt
Cc1nc(C(=O)N2CCC(C)(C(=O)NS(=O)(=O)C3CC3)C2)c(C)o1 (centres undefined) | -34.5 | nt | nt | -10.3%
SMILES | HCMV inh | Marburg entry inh | LASV entry inh | FMDV antiviral
CCNc1nc(NCC)nc(C(=O)Nc2ccccc2)n1 | 6.6 | 19.4% | 25.6% | 3.5%
CC(C)NC(=O)N1CCC(n2nccc2NC(=O)CCOc2ccccc2)CC1 | 8.4 | -10.1%[46.1 µM] | 12.4%[46.1 µM] | -23.3%
CCc1ccc(NC(=S)NCc2cccnc2)cc1 | 24.6 | -3.5%[46.1 µM] | 0.5%[46.1 µM] | 47.3%
NC(=O)c1nsc(C(=O)N(c2ccccc2F)C(C(=O)NCc2ccccc2)c2ccc(O)cc2)c1N (centres undefined) | -8.3 | -21.6%[46.1 µM] | nt | ?
COc1cccc2sc(Nc3nnc(-c4cccs4)o3)nc12 | -86.2* | ? | ? | 4.6%
CN1CCN(c2ccc(-c3ccc4ccccc4n3)cc2)CC1 | -92.1* | ? | ? | 1.78µM*
CN(C)c1ccc(/C=N/Nc2cccc(C(=O)O)c2)cc1 | 64.8 | nt | nt | 3.98µM*
CC(C)Oc1ccccc1C1CC(=O)Nc2cc3c(cc21)OCO3 (centres undefined) | -100.9* | 6.51µM* | ? | ?
